Results: PubChem BioAssay AID504621 (Broad Institute, 2011)
The campaign covered roughly 310,000 compounds. About 970 (0.31%) were called active. Only a selection was taken, and actives are over-represented in it overall. Values without a mark were called inactive.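 The calls were made as follows: active = every replicate shows inhibition above about 80%, whatever the replicate mean (limit read from the data); inconclusive = mean inhibition reaches the set limit but some replicate falls short; inactive = the rest.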

Test: reduced ATP signal of yeast carrying P. falciparum Hsp90 – S. cerevisiae, BacTiter-Glo luminescence, single point, set 2, antimalarial PfHsp90 inhibitor project, primary screen (AID 504621);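 also: yeast relying on Plasmodium falciparum Hsp90 in place of its own; 0% = DMSO neutral controls and 100% = 20 µM radicicol positive controls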
Conditions: S. cerevisiae expressing PfHsp90, growth, 48 h, at 9.4 µM, active compounds read high

Compared with `CCOC(=O)C1(c2ccccc2)CCN(CC(O)c2ccc(NC(C)=O)cc2)CC1` (centres undefined), `O=C(c1ccccc1)C(O)(CN1CCCCC1)c1ccccc1` (centres undefined) is higher in inhibition: -7.12% for the first, 8.04% for the second.

First: CCC(=O)OC(Cc1ccccc1)(c1ccccc1)C(C)CN(C)C (centres undefined)
Second: CC(CC(C#N)(c1ccccc1)c1ccccc1)N1CCCCC1 (centres undefined)
The inhibition of the first is higher: 34.8% for the first, 13.9% for the second.

Compared with `COC1C(O)C(C)OC(OC2CCC3(C=O)C(CCC4C3CCC3(C)C(C5=CC(=O)OC5)CCC43O)C2)C1O` (centres undefined), `CC(=O)C1(O)CCC2C3CCC4=C(Cl)C(=O)CCC4(C)C3CCC21C` (centres undefined) is higher in inhibition: -24.6% for the first, 7.87% for the second.

First: CC(=O)OC1C2(CC3N4C(=O)C5(CO)SSC4(CC31O)C(=O)N5C)OC(C)C(C)(C)C2=O (centres undefined)
Second: CCC(C)(O)C(=O)OC1C(=O)OC2CC3C(C)=CC(=O)C(O)C3(C)C3C4(O)OCC23C1C(C)C4O (centres undefined)
The inhibition of the first is higher: 11.7% for the first, -25.9% for the second.

Going from `CC1CC=CCC12C(=O)NC(=S)NC2=O` (centres undefined) to `CC1C(=O)OC2CCN3CC=C(COC(=O)C(C)(O)C1(C)O)C23` (centres undefined), the inhibition rises from 3.23% to 11.4%.

First: CC12CCC(O)CC1CCC1C2CCC2(C)C(C(=O)CC(O)C(F)(F)F)CCC12 (centres undefined)
Second: CC12CCC3C(CCC4CC(=O)CCC43C)C1CC(=NO)C2=O (centres undefined)
The inhibition of the first is higher: -14.7% for the first, -28.6% for the second.

For `CN(C)CC1Oc2ccccc2OC1(O)c1ccccc1` (centres undefined), the inhibition was 102% (active).
For `CCCCCCCCCCCCn1ccc(=N)cc1`, the inhibition was 93.6% (active).
